# Measurements: PubChem BioAssay
# Test: small-molecule binders of probe aLefty1, primary screen, biochemical, small-molecule microarray, 635/667 nm fluorescence (AID 1153);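 further: score merges spot fluorescence with signal-to-noise ratio from the scanned slide images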
# Details: higher = more signal
row,SMILES,composite z-score
1,COCCCNC(=O)[C@@]1(c2ccc([N+](=O)[O-])cc2)CC(=O)N(CC23CC4CC(CC(C4)C2)C3)[C@@H]1c1ccc(CO)cc1I,0.082
2,CC(C)OC(=O)CC(=O)CC(O)c1ccc([N+](=O)[O-])cc1 (configuration not stated),0.0509
3,CCOC(=O)C1=CCC(c2ccco2)N(S(=O)(=O)c2ccc(C)cc2)C1 (configuration not stated),0.247
4,[N-]=[N+]=Nc1ccccc1[C@@H]1OC(c2ccc(OCCCO)cc2)=N[C@]1(Cc1ccccc1)C(=O)NCc1ccccc1,0.703
5,[N-]=[N+]=NCc1ccccc1C[C@@]1(C(=O)N2CCCCC2)N=C(c2ccc(OCCCO)cc2)O[C@@H]1c1ccccc1CN=[N+]=[N-],0.254
6,O=C1C2C=CC(C(O)c3ccc(I)cc3)N(Nc3ccccc3)C2C(=O)N1c1ccccc1 (configuration not stated),0.437
7,CC(C)C(=C=CC[C@@H](O)c1cccc(OCCO)c1)C[C@@H](O)c1ccccn1,0.0502
8,COC(=O)[C@@]1(Cc2ccccc2CN=[N+]=[N-])N=C(c2ccc(OCCCO)cc2)O[C@H]1c1ccccc1,0.105
9,CCOC(=O)C[C@H]1[C@H](OC(=O)c2cc3ccccc3oc2=O)[C@@H](NC(=O)c2ccc3ccccc3c2)c2cc(OCCCO)ccc2N1C(=O)Cc1ccc(OC)cc1,-0.0479
10,COC(=O)[C@@]1(Cc2ccc(OC)cc2)[C@H]2c3cc(C(=O)N4CCCC4)n(Cc4cc(C)n(C)n4)c3C[C@H]2CN1C(=O)c1ccccc1,0.947
11,C=C(CCCC)C(=O)CC[C@H](OC(C)=O)c1ccc(OCCO)cc1,-0.316
12,COc1ccc(C(=O)Nc2cccc(CN3C(=O)[C@]4(O[C@H](CCn5cc([C@H](O)c6ccccc6)nn5)[C@@H]([Si](C)(C)c5ccc(OC)cc5)[C@@H]4C)c4ccccc43)c2)cc1,0.051
13,COCCOC(=O)N1C(=O)[C@@]2(c3cc(C#CC4=CCCCC4)ccc31)[C@H](C(=O)N1CCCCCCC1)[C@H]1C(=O)O[C@H](c3ccccc3)[C@H](c3ccccc3)N1[C@@H]2c1ccc(OCCO)cc1,1.88
14,C=C(CCCC)/C(=C/C[C@H](OC(C)=O)c1ccc(OCCO)cc1)c1cc(C(=O)OC)ccc1OC,-0.0378
15,COc1ccc([Si](C)(C)[C@H]2[C@H](CC(=O)N3CCC[C@H]3CO)O[C@@]3(C(=O)N(Cc4ccc(N5CCC5=O)cc4)c4ccccc43)[C@@H]2C)cc1,0.213
16,[N-]=[N+]=NCc1ccccc1[C@@H]1OC(c2ccc(OCCCO)cc2)=N[C@]1(Cc1ccccc1N=[N+]=[N-])C(=O)NCCN1CCOCC1,0.254
17,O=C1C[C@@](C(=O)NCC(F)(F)F)(c2ccc([N+](=O)[O-])cc2)[C@@H](c2ccc(CO)cc2)N1CC12CC3CC(CC(C3)C1)C2,0.282
